# Anesthetic bind – qHTS Assay for Identification of Novel General Anesthetics. Ferritin light chain (Equus caballus), P02791. apoferritin/1-aminoanthracene competitive binding, fluorescence. Potency, µM (series often up to 77.5 µM), for inactives: at the highest dose activity change, negative = displacement, actives largely listed as inhibitors. 350,000 compounds, 0.074% hits; note: potency is the fitted concentration of half-maximal effect; % is set by controls: 0 for no effect and ±100 for the full control effect; nearly all actives have a fitted effect of over 20% in size
# Target sequence (P02791 2-175 limits assumed): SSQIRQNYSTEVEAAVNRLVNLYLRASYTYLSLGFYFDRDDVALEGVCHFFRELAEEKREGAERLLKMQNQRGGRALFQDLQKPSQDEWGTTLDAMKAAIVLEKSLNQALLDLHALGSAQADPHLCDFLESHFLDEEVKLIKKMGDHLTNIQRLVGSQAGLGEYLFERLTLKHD
#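 Horse-spleen apoferritin (10 uM) in 50% saturated 1-aminoanthracene in PBS was incubated 10 min at room temperature with compound. Fluorescence (ex 380, em 535 nm) was normalized to free and bound 1-AMA, with concentration-response fitted by a four-parameter Hill equation.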
# aSyn yeast inh – qHTS of alpha-syn Inhibitors; AID 652106, 2013; Potency, µM (highest dose often 46.1 µM), inactives show at the highest dose growth rescue (activation), most hits filed as activators; 370,000 compounds, 0.14% hits; Yeast expressing alpha-synuclein, growth rescue, BacTiter-Glo, 24 h; note: potency is the fitted concentration of half-maximal effect; % of control where 0% means no effect; nearly all actives have a fitted effect of over 65% in size
#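 Rescue of yeast growth: cells expressing toxic alpha-synuclein, induced in galactose at OD600 0.02, incubated with compound 24 h at 30 C. ATP luminescence quantified growth; inhibitors of toxicity appear as activators.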
# Mito fusion act – qHTS Assay for Small Molecule Inhibitors of Mitochondrial Division or Activators of Mitochondrial Fusion | S. cerevisiae fusion-defective mutant growth rescue, CellTiterGlo 48 h | Potency, µM (series often up to 46.1 µM), for the others: top-dose growth rescue (activation), usual class: activators | 320,000 compounds, 0.23% hits; note: potency is the fitted concentration of half-maximal effect; % of control where 0% means no effect; nearly all actives have a fitted effect of over 45% in size
#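 Compounds are tested for their ability to restore growth of mitochondrial fusion-defective yeast strains at non-permissive 37C in YPEG medium over 48 hours. Viability is quantified by luciferase luminescence.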
# TDP-43 yeast inh – qHTS of TDP-43 Inhibitors; TDP-43 expressing yeast growth rescue, BacTiter-Glo, 24 h; Potency, µM (top dose mostly 46.1 µM), for the others: at the highest dose growth rescue (activation), most hits filed as activators; 410,000 compounds, 1.8% hits; note: potency is the fitted concentration of half-maximal effect; % of control where 0% means no effect; nearly all actives have a fitted effect of over 50% in size
#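 Luminescence from BacTiter-Glo reports growth of TDP-43-expressing yeast after 24 hr at 30 deg C with compound. Cells were raffinose-pregrown to mid-log, then seeded in galactose medium at OD600=0.02.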
# pAkt inh – HTS Assay for Inhibitors of Akt Phophorylation: Primary Screen; Neuro2A IGF-stimulated pAkt S473 HTRF, 20 min; active compounds read low; activity change, % for hits at 50 µM; 360,000 compounds, 0.32% hits; AID 651550, 2012; in the data active = activity change below about -80%; inconclusive = mostly about -51% to -80%; note: % is set by controls: 0 for no effect and ±100 for the full control effect
#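 Single-point screen (50 µM final compound) in Neuro2A cells stimulated 20 min with 6 nM IGF at 37 deg C. After lysis, Ser473-phosphorylated Akt read by HTRF (ex 330 nm, em 615/665 nm) as the 665/615 ratio.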
# CCT modulator – High-Throughput Screening for Modulators of Cytosolic Chaperonin Activity; activity change, % (no concentration beside the values), hits read low; 360,000 compounds, 0.3% hits; purified chaperonin ATPase assay, HTRF ADP detection, 30 min; AID 651819, 2012; in the data active = activity change below about -30%; note: % is set by controls: 0 for no effect and ±100 for the full control effect
#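 TRiC (40 or 20 nM final, by batch activity) in 30 mM Tris pH 7.4, 100 mM KCl, 5 mM MgCl2, 1 mM DTT was treated with compound at 76 uM single dose, then 10 uM ATP, 30 min at 37 °C. ADP was read by HTRF Transcreener.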
# * = called active by the depositor; i = inactive; ? = inconclusive; . = not tested or not shown; [ ] = another dose, or the depositor's remark. In the library only some 2.5% were active in any assay of this set; here they are far more common. Unless noted, calls come from the whole dose curve; as a rule, active = well fitted curve in the direction sought with a large enough effect; inconclusive = small, poorly fitted or top-dose-only effect, or another doubt; inactive = no such curve, though single readings can be large; an effect the other way counts as inactive or inconclusive.
SMILES,Anesthetic bind,aSyn yeast inh,Mito fusion act,TDP-43 yeast inh,pAkt inh,CCT modulator
CN1/C(=C\C(=O)COC(=O)c2ccccc2O)C(C)(C)c2ccccc21,21.5%,-26.5%,2.7%,-18.6%,i,0.4
COc1cc2c(cc1OC)CN(C(=O)c1ccco1)CC2,-5.5%,0.4%,-3.1%,-9.1%,i,-4.0
CN(C)CCNC(=O)c1cccc2c(-c3ccc(F)c(F)c3)coc12,.,0.1%,.,-9.7%,i,-0.3
Clc1cccc(CNc2ccn3nc(-c4cccc(Cl)c4)cc3n2)c1,.,24.9%,.,11.2µM*,i,0.3
COc1cccc(-c2nc(SCC(=O)NCC3CCCO3)c(-c3ccc(Cl)cc3)[nH]2)c1 (stereo not drawn),-11.3%,.,.,0.0%,.,.
O=C(CSc1nccn1Cc1ccccc1)Nc1nc2ccccc2s1,27.6%,18.1%,.,12.2%,.,.
O=c1cc(CNc2cc(C(F)(F)F)cc(C(F)(F)F)c2)nc2sccn12,-17.3%,-9.5%,29.3%,17.8µM*,i,-2.2
COc1ccc(CCNC(=O)COC(=O)c2cnc(C)cn2)cc1,-6.2%,-8.3%,-1.2%,8.7%,-109.5%*,-2.1
Cc1cccc(Cn2c(=O)oc3ccc(C)cc32)c1,-4.3%,4.4%,25.1%,20µM*,i,-0.1
COC(=O)[C@@H]1C[C@H]1[C@@H](NC(=O)Oc1ccc(F)cc1)c1ccccc1,6.3%,.,.,.,.,.
c1ccc(OCc2nn3c(-c4ccccn4)nnc3s2)cc1,-12.1%,0.0%,-9.1%,14.1µM*,i,0.3
CC(Oc1ccccc1)C(=O)Nc1ccc(OCc2cc(=O)n3ccsc3n2)cc1 (stereo not drawn),-12.6%,.,.,15.8µM*,.,.
Cc1nn(CC(=O)N2CCc3ccccc3C2)c(C)c1[N+](=O)[O-],-8.5%,5.8%,10.5%,-7.5%[0.397 µM],i,-0.1
Cc1ccc(-c2nc(C)c(CCNC(=O)c3ccco3)s2)cc1,?,-12.2%,.,?,.,.
OC(CN1C2=NCCN2c2ccccc21)c1ccc2c(c1)OCO2 (stereo not drawn),-3.2%,-1.1%,-2.3%,-0.7%,-118.2%*,-3.5
O=C1c2ccccc2C(=O)N1c1nc(-c2ccc(F)cc2)cs1,.,-0.1%,.,.,.,.
COc1ccc(C(=O)Nc2ccc(S(=O)(=O)Nc3nccnc3OC)cc2)cc1,-6.7%,-12.4%,1.3%,0.316µM*,i,1.1
O=C(c1cc(-c2ccccc2)n[nH]1)N1CCc2c([nH]c3ccccc23)C1c1ccccn1 (stereo not drawn),-4.8%,?,19.6%,17.8µM*,i,-0.2
N#Cc1nc(-c2ccc(OCc3ccc(Cl)cc3)cc2)oc1N1CCCCCC1,.,-2.0%,.,.,.,.
Cc1ccc(-c2nc3cc(C(C)C)ccc3o2)cc1NC(=O)c1cc([N+](=O)[O-])ccc1N1CCOCC1,-13.0%,.,.,10.7%,.,.
O=C(Nc1ccccc1Cl)C1C(c2ccccc2)C1(Cl)Cl (stereo not drawn),-8.9%,4.3%,19.2%,12.6µM*,i,-2.7
CO[C@H]1COC(=O)CCC[C@@H](C)[C@H](OC)COC(=O)[C@H]2CCCN2C(=O)C/C=C\[C@@H]1C,-4.1%[15.3 µM],.,.,.,.,.
Cc1ccc(OCCSc2nc3ccccc3n2CC(=O)N2CCCCC2)c(C)c1,-4.4%,.,.,21.1%,.,.
COc1cccc(C(O)c2nc(-c3cccc(C(=O)O)c3)cs2)c1 (stereo not drawn),.,0.9%,.,2.4%,i,-3.0
Cc1ccc(-c2nnc(SCC(=O)c3ccc(Cl)cc3)n2-c2ccccc2)cc1,-7.2%,.,.,17.9%,.,.
SMILES,Anesthetic bind,aSyn yeast inh,Mito fusion act,TDP-43 yeast inh,pAkt inh,CCT modulator
C=Cc1ccc(Cn2c(=O)n(-c3ccc(C)cc3)c(=O)c3c2c2cc(OC)ccc2n3C)cc1,4.4%,.,.,14.3%,.,.
Cc1cc(NC(=O)CSc2nnc(COc3ccccc3)o2)no1,-10.0%,-3.0%,-1.1%,11.2%,-127.1%*,-3.6
Cn1cnc2nc(NCCO)nc(NCc3ccccc3)c21,-0.2%,.,.,.,.,.
O=[N+]([O-])c1ccc(O)c(/C=N/Nc2ccccn2)c1,-0.1%,0.891µM*,-3.0%,-91.5%,i,1.5
COc1ccc(-c2noc(CSc3nc4ccccc4[nH]3)n2)cc1,9.6%,.,.,11.2µM*,.,.
Cc1sc2ncnc(-n3nnc4ccccc43)c2c1C,-6.6%,-3.4%,3.3%,19.3%,i,0.0
Fc1cccc(Cl)c1CSc1nnc(-c2ccncc2)o1,-13.8%,-8.5%,1.5%,12.6µM*,i,-4.0
COCC(=O)Nc1nc2ccccc2s1,-3.2%,-3.2%,0.5%,-11.4%,i,0.8
COc1cc(NC(=O)c2ccccc2)cc(OC)c1,-8.1%,3.55µM*,-2.5%,0.0%,i,0.7
O=S(=O)(c1ccc2c(c1)OCO2)N1CCN(c2nc(-c3cccs3)nc3ccccc23)CC1,.,0.4%,.,.,.,.
CCCN1C(=O)c2ccccc2NC1c1ccc(OC)c(COc2ccc([N+](=O)[O-])cc2)c1 (stereo not drawn),.,9.0%,.,.,.,.
COc1cccc(-c2nn3c(-c4ccccn4)nnc3s2)c1,-15.0%,-2.5%,-4.0%,15.8µM*,i,-2.4
CC(Oc1ccc(Cl)cc1Cl)C(=O)Nc1cccnc1 (stereo not drawn),-0.5%,-24.2%,8.4%,1.4%,-111.8%*,-1.4
O=C(CN1CCCN(Cc2ccccc2F)S1(=O)=O)Nc1ccc(F)c(Cl)c1,-6.9%,.,.,11.2µM*,.,.
CC1CCN(C2=NC(=O)/C(=C/c3ccccc3F)S2)CC1,-14.8%,7.8%,-20.3%,12.6µM*,i,1.0

# Screening data deposited in PubChem BioAssay by National Center for Advancing Translational Sciences (NCATS).
